# PubChem BioAssay AID1051 (The Scripps Research Institute Molecular Screening Center, 2008)
# About 340 (0.34%) of roughly 99,000 compounds were called active. Shown is part of a subset that was picked to be rich in actives. Unmarked numbers belong to inactive results. Cut-off read from the data, not from the text of the source: active = TR-FRET ratio above about 2300; inactive = the rest.
# Test: signal artefacts in PPARgamma/SRC-1 readout – biochemical, TR-FRET emission ratio, artefact control for PPARgamma SRC-1 recruitment agonists, primary screen (AID 1051)
# Details: TR-FRET detection artefact counter-screen, at 8 µM, active compounds read high
row,SMILES,TR-FRET ratio
1,COc1ccc(N2CCN(CCCNC(=O)C3CCN(S(=O)(=O)N4CCOCC4)CC3)CC2)cc1,1660
2,Cc1ccc(N2C(=O)C(CC(=O)Nc3cccc(F)c3)N(CCc3ccncc3)C2=O)cc1 (stereo unspecified),1810
3,Cc1c(CN2CCCC(C(=O)c3cccc(Cl)c3)C2)c(=O)n(-c2ccccc2)n1C (stereo unspecified),1510
4,COc1ccc(S(=O)(=O)N(C)C)cc1NC(=O)CSc1ncccn1,1990
5,Cc1coc(C)c1C(=O)CC1(O)C(=O)N(C)c2ccc(Cl)cc21 (stereo unspecified),1870
6,CCc1ccc(CN(C)C(=O)CCc2nnc(-c3ccc(-c4ccccc4)cc3)o2)nc1,1540
7,CC(=O)OC(COc1ccc(F)cc1)Cn1cnc2ccccc21 (stereo unspecified),1950
8,Cc1cccc(-c2nc3ccccc3c(=O)n2NC(=O)Cc2ccc(Cl)cc2)c1,1630
9,Cn1c(=O)cc(SCC(=O)N2CCCC2)c2cc(Cl)ccc21,3640 (active)
10,CCCCOc1ccc(C(=O)NCC(=O)OCC(=O)N2CCN(S(=O)(=O)c3ccc(C)cc3C)CC2)cc1,1610
11,CCOC(=O)Cc1csc(SCc2cc(=O)oc3cc(O)ccc23)n1,1620
12,Cc1cc(C)nc(/N=C2\NC(=O)CC(C(=O)O)N2c2ccc(Cl)cc2Cl)n1 (stereo unspecified),1900
13,CNC(=O)NC(=O)C(OC(=O)c1cccc(S(=O)(=O)N2CCCCC2)c1)c1ccccc1 (stereo unspecified),1550
14,COc1ccnc(Oc2ccccc2)n1,1760
15,CCC(CC)C(=O)N1CCN(c2cccc(C)c2C)CC1,1600
16,Cc1cc(C)cc(NC(=S)NCCCN2CCOCC2)c1,1640
17,S=c1[nH]nc(-c2ccccc2)n1/N=C/c1c[nH]c2ccccc12,1810
18,CN(CCOc1ccc(Br)cc1)CC(=O)Nc1cccc(S(=O)(=O)NC2=NCCC2)c1,1830
19,O=C(NCc1ccccn1)c1cc(Br)ccc1Cl,1780
20,COc1ccc(-n2nnnc2SCC(=O)NCc2cccs2)cc1,1830
21,COc1ccc(C)cc1NC(=S)Nc1ccccc1SC,1550
22,C/C(=N/OC(=O)c1cccc(C(F)(F)F)c1)c1cnccn1,1580
23,COc1ccc(Cc2nnc(NC(=O)Cc3cccs3)s2)cc1,1780

row,SMILES,TR-FRET ratio
1,Cc1nn(C)c(C(=O)NNC(=S)NC2CCCCC2)c1Cl,1630
2,NC(=O)COC(=O)c1cc(S(=O)(=O)N2CCN(c3ccccc3)CC2)ccc1Cl,1880
3,O=C(CCC1CCCN(Cc2ccc(O)c(Cl)c2)C1)NCc1ccccc1F (stereo unspecified),1790
4,CCN(CCn1cccn1)C(=O)CC1C(=O)NCCN1Cc1cccc(OC)c1OC (stereo unspecified),1620
5,CS/C(=C\[N+](=O)[O-])Nc1ccc(C)cc1,1980
6,CC(C)CCN1C(=O)c2ccc(C(=O)Nc3cccc(S(N)(=O)=O)c3)cc2C1=O,1840
7,CC(NC(=O)COC(=O)c1ccc2c(c1)OCO2)c1ccccc1 (stereo unspecified),1700
8,O=C(c1ccc(OC2CCN(Cc3ccccn3)CC2)cc1)N1CCCCCC1,1590
9,O=S(=O)(NCc1ccccc1)c1ccc(S(=O)(=O)N2CCCC2)cc1,1770
10,O=C(NNS(=O)(=O)c1ccc(F)cc1)c1cnccn1,1930
11,CN1CCN(C(=O)N2c3ccccc3CCc3ccccc32)CC1,1720
12,COCc1c(C(=O)N/N=C/C2CC=CCC2)nnn1-c1nonc1N (stereo unspecified),1650
13,COc1cc(/C=C/C(=O)OCC(=O)N2CCOCC2)ccc1OCC#N,1960
14,CC(=O)Nc1ccc(/C=N/NC(=O)c2cccs2)cc1,1750
15,Cc1cccc(-c2ncc(CN3CCC(CO)(CCCc4ccccc4)CC3)cn2)c1,1880
16,CC(=O)NC1=NN(C(C)=O)C(C)(c2ccc(C)cc2)S1 (stereo unspecified),1950
17,CCOC(=O)c1sc(-c2cccc([N+](=O)[O-])c2)cc1N,1540
18,CCc1nnc(NC(=O)/C=C/c2ccc(C)o2)s1,1650
19,N#Cc1c(NC(=O)C2CC(Cl)=CCC2C(=O)O)sc2c1CCCCC2 (stereo unspecified),1990
20,Cc1ccc(-c2cc(C(=O)NCc3cn(C)nc3C)c3cc(Br)ccc3n2)cc1,2880 (active)
21,O=C(CCc1ccc(S(=O)(=O)N2CCOCC2)cc1)NN=C1CCCCCCC1,1980
22,CSc1c(SCc2ccccc2)cnn(Cc2ccccc2)c1=O,2320 (active)
23,COc1ccc(OCCCC(=O)Nc2nnc(C3CCCO3)s2)cc1 (stereo unspecified),1980
